In PubChem BioAssay AID624267 (The Scripps Research Institute Molecular Screening Center, 2012):
Where “and” joins values, the source holds several entries; their conditions need not be identical. Identical values can stand only once. Among all 360,000 compounds or so, about 1,400 (0.39%) were called active. Only a selection was taken, and actives are over-represented in it overall. A number with no mark means an inactive call. Rule as the data show it: active = inhibition above about 21%; inactive = the rest.

Biological target: Receptor-interacting serine/threonine-protein kinase 2 (Homo sapiens) (UniProt O43353)
Test: NOD2-RIPK2 binding disruptors in cells, primary screen, fluorescence, CHO cells, BLA complementation (AID 624267);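 also: 0% = vehicle only and 100% = reference blocker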
Conditions: CHO BLA complementation NOD2-RIPK2, CCF4 ratio; at 4.98 µM; stronger effect = higher value

Receptor-interacting serine/threonine-protein kinase 2 (Homo sapiens), sequence (O43353 whole entry, looked up): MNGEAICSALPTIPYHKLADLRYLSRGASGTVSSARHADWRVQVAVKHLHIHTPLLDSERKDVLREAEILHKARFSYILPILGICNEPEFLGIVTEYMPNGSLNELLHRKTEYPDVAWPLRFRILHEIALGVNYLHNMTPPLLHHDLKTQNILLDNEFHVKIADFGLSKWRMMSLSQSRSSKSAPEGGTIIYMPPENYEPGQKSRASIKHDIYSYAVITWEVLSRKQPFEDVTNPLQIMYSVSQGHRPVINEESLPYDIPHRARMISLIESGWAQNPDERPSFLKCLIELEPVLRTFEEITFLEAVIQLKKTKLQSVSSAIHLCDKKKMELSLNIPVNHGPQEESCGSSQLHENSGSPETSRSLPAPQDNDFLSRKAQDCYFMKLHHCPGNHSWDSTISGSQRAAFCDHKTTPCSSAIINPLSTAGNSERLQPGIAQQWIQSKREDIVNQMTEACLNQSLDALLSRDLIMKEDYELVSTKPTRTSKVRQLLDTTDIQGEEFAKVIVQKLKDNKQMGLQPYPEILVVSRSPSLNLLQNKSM

Compound	inhibition
Brc1ccc(C2=CC(c3ccco3)n3ncnc3N2)cc1 (configuration not stated)	24.6% (active)
C/C(=N\NS(=O)(=O)c1ccc(Cl)cc1)c1ccc(NC(=O)c2ccco2)cc1	7.02%
O=C(CSc1ncn[nH]1)Nc1nc2c(F)c(F)c(F)cc2s1	2.77%
CCOc1ccc(/C(O)=C2/C(=O)C(=O)N(Cc3cccnc3)C2c2ccc(N(C)C)cc2)c(C)c1 (configuration not stated)	-5.35%
Cc1ccc2[nH]c(C)c(CCNC(=O)NC3CCCCC3)c2c1	10.4%
CCCc1cc(=O)oc2c(C)c(OCC(=O)Nc3ccccn3)ccc12	-2.73%
C[C@@H]1CN([C@H](C)CO)C(=O)c2cc(-c3ccc(F)cc3)cnc2O[C@H]1CN(C)C(=O)c1ccc(F)cc1	-5.43%
O=[N+]([O-])c1c(NCCO)cc(Sc2nc3ccccc3s2)c2nonc12	86.9% (active)
O=C(CCNc1n[nH]c(=O)[nH]c1=O)N/N=C\c1ccc(Br)cc1	-5.19%
CC1=C(C(=O)OC2CCCCC2)C(c2cccnc2)n2ncnc2N1 (configuration not stated)	7.46%
Cc1ccc(NS(=O)(=O)c2ccc(C(=O)NCCCN3CCOCC3)cc2)cc1	-3.35%
CCCn1nc(Oc2nc(NC(C)C)nc(N(C)C)n2)ccc1=O	-6.09%
O=C1NC(=O)C2C1C(c1ccc([N+](=O)[O-])cc1)=NN2Cc1ccccc1 (configuration not stated)	43.2% (active)
CC(C)CNC(=S)NNC(=O)c1nn(C)cc1Cl	-4.5%
CCc1nn(CCCC(=O)Nc2ccc(C)cc2C)c(=O)c2cc3occc3n12	4.65%
O=[N+]([O-])c1ccc(COc2ccccc2CN2CCOCC2)cc1	-0.03%
CN(CCC(=O)Nc1cc(S(=O)(=O)N(C)C)ccc1Cl)CC(=O)Nc1ccc(F)cc1	-1.55%
CCOc1ccc(NC(=O)C/C(C)=N/NC(=O)Cc2cccs2)cc1	-21.5%
CCN(CC)S(=O)(=O)c1ccc2[nH]c(=O)cc(C(=O)N(C)C3CCS(=O)(=O)C3)c2c1 (configuration not stated)	-6.75%
C[C@H]1CN([C@@H](C)CO)C(=O)Cc2cc(NC(=O)Cc3ccccc3)ccc2O[C@H]1CN(C)S(=O)(=O)c1cccs1	-4.34%
CCOC(=O)C1=C(C)N(C[C@@H]2CC[C@@H](Cc3ccc(-c4ccccc4)cc3)O2)C(=O)NC1c1ccc([N+](=O)[O-])cc1 (some centres not stated)	22.2% (active)

Compound	inhibition
Cc1ccccc1CNC(=O)CCC(=O)N1Cc2ccccc2Oc2ncccc21	-3.11%
O=C(O)CCS(=O)(=O)c1ccc(-c2ccccc2)cc1	-5.35%
Cc1cc(C)nc(NC(=O)Nc2ccccc2C(F)(F)F)n1	7.62%
CC(C)N(Cc1nnc(-c2ccccc2Br)o1)C(=O)c1cc(Cl)nc2ccccc12	-10.3%
Cc1c(-c2ccccc2)cn2c1-c1ccc(C)n1CC2	-12.5%
CCOc1ccc(-c2nnc3ccc(SC)nn23)cc1	9.56%
COc1ccc(C(C[N+](=O)[O-])n2nc(C)cc2C)cc1 (configuration not stated)	26.6% (active)
O=C1C(C=NCC2CCCO2)=C(O)c2ccccc21 (configuration not stated)	-5.23%
CC(C)(C)c1nnc(NC(=O)C2c3ccccc3Oc3ccccc32)s1	13.8%
CCOC(=O)C1=C(C)NC2=C(C(=O)CC(C)(C)C2)C1c1ccsc1 (configuration not stated)	2.36%
CC(C)(C)NC(=O)COC(=O)c1cc(Br)ccc1Cl	-6.13%
Nc1cccc2c1C(=O)N(Cc1nnc(-c3ccccc3Br)o1)C2=O	27.5% (active)
CCOC(=O)c1c(NC(=O)C2CCN(S(=O)(=O)c3ccc(Cl)cc3)CC2)sc2c1CCCC2	4.57%
O=C(CN1CCc2cc3c(cc2C1)OCCCO3)Nc1ccccc1	-9.22%
O[C@H]1CN(Cc2cccs2)[C@@H](c2ccc(Cl)cc2)C[C@@H]1n1cc(C2CC2)nn1	5.68%
Cc1cccc(-n2ncc(Cl)c(Cl)c2=O)c1	32.6% (active)
O=C(CS(=O)(=O)Cc1ccccc1)Nc1cccnc1	-7.99%
O=S(=O)(c1ccc2c(c1)OCCO2)N1CCc2ccccc21	-1.2%
COc1ccc(-c2nc3cc(C)ccn3c2NC2CCCCC2)cc1SC1CCCCC1	-6.71% and 17.4%
CC(C)CC(=O)N=C1SC2CS(=O)(=O)CC2N1CCc1ccccc1 (configuration not stated)	-9.18%
COCCNC(=O)C(c1ccc(C)o1)N(Cc1cccs1)C(=O)c1snc(C(N)=O)c1N (configuration not stated)	-22%

Compound	inhibition
CCc1cccc(C)c1NS(=O)(=O)c1c(C)nc2sccn2c1=O	6.35%
O=C(NC1=CC(=O)c2ccccc2C1=O)c1ccccc1	60.6% (active)
O=C(O)CCC(=O)Nc1ccc(N2CCOCC2)cc1	-4.21%
COc1ccc(-c2nc3cnccn3c2NC2CCCCC2)cc1-c1cccc(Cl)c1	27.1% (active) and 52.4% (active)
CC(=O)Nc1ccc(C=Cc2ccc([N+](=O)[O-])cc2)cc1	23.5% (active)
CN1CCC[C@@H]1CCO[C@](C)(c1ccccc1)c1ccc(Cl)cc1	14.6%
C[C@H]1CN([C@@H](C)CO)C(=O)c2cc(Br)cnc2O[C@H]1CN(C)S(=O)(=O)c1cccs1	-2.32%
O=S(=O)(Nc1ccccn1)c1cccc(S(=O)(=O)c2ccc(Cl)cc2)c1	-8.24%
CC(C)c1cc(C(=O)N/N=C/c2ccoc2)c(O)c(C(C)C)c1	-15.4%
O=C(CCc1ccccc1)NCCc1cccs1	-5.14%
CCOc1ccc(C2=CC(c3ccccc3)n3ncnc3N2)cc1 (configuration not stated)	42.2% (active)
CCOc1ccc(S(=O)(=O)NCc2ccc3c(c2)OCO3)cc1C	-3.55%
O=C(CCC(=O)N1CCCC1)Nc1ccc([N+](=O)[O-])cc1	-7.75%
COc1cccc(-c2cnc(C(O)c3ccccc3OC)[nH]2)c1 (configuration not stated)	-4.35%
Cc1cc2oc3ccc(NCCC4CCCN4C)cc3c(=O)c2cc1C (configuration not stated)	41.2% (active)
Cc1cccc(NC(=O)c2nc(S(=O)(=O)Cc3ccccc3)ncc2Cl)c1	90.3% (active)
CC(=O)Oc1cccc(N2C(=O)CC(Nc3ccc(N4CCOCC4)cc3)C2=O)c1 (configuration not stated)	-13.9%
O=C(NNC(=O)C1CCC1)c1ccccc1	-5.53%
CC[C@H]1CN2CCc3cc(OC)c(OC)cc3[C@@H]2C[C@@H]1C[C@H]1NCCc2cc(OC)c(OC)cc21	23.9% (active)
CC(C)(C)C1CCC(C(=O)NCC(c2cccs2)N2CCOCC2)CC1 (configuration not stated)	2.5%
